Source: PubChem BioAssay
For some assays here: Potency and affinity values are given separately. The source made the active and inactive calls. Unless noted, how the calls were made is not given here.

Experiments:
[1] = antimalarial activity against Dd2 strain (AID 2302;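 active means growth inhibition above 50% at the single 2 µM test dose, taken to imply half-maximal potency below 2 µM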;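 further: 0% = DMSO untreated growth and 100% = chloroquine plus artemisinin killed control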); settings: P. falciparum Dd2 in RBCs, LDH growth readout, 72 h; at 2 µM; stronger effect = higher value
[2] = HepG2 cytotoxicity, primary screen, cytotoxicity control for P. falciparum antimalarial project, cell-based, ATP luminescence (AID 2303;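 active means inhibition above 50%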;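 further: 0% = DMSO wells and 100% = digitonin-killed cells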); settings: HepG2 viability, 24-48 h, at 10 µM, stronger effect = higher value
[3] = molecular target: L-lactate dehydrogenase (Plasmodium falciparum (isolate CDC / Honduras)) (UniProt Q27743); test: PfLDH activity inhibition – cell lysate, 3D7 strain, counter-screen for P. falciparum growth inhibition project (AID 2304);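 further: 0% = vehicle and 100% = reference inhibitor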; settings: P. falciparum 3D7 crude extract, LDH APAD/NBT absorbance; at 2 µM; stronger effect = higher value
[4] = inhibition of 3D7 malaria parasite growth – strain 3D7 (AID 2306);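 further: 0% = DMSO wells and 100% = chloroquine plus artemisinin control wells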; settings: P. falciparum 3D7 erythrocytic growth, LDH absorbance, 72 h; at 2 µM; stronger effect = higher value
[5] = molecular target: Calcium-dependent protein kinase 1 (Plasmodium falciparum (isolate 3D7)) (UniProt P62344); test: PfCDPK1 kinase inhibitors, biochemical, TCAMS library (AID 1159585; cut-off not given, nearly all actives have IC50 up to about 0.98 µM;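 further: inhibitors leave more ATP so luminescence rises with inhibition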); settings: recombinant PfCDPK1, Kinase-Glo ATP depletion luminescence
[6] = molecular target: Plasmodium falciparum protein kinase 6 (PK6, PF3D7_1337100) (UniProt Q8IDW1); test: PfPK6 kinase inhibitors, biochemical, TCAMS library (AID 1159586); settings: recombinant PfPK6, Kinase-Glo ATP depletion luminescence
[7] = molecular target: Protein kinase 7 (PK7), Plasmodium falciparum 3D7 (PF3D7_0213400) (UniProt Q7YTF7); test: inhibition of Plasmodium PK7 catalytic activity – biochemical, TCAMS antimalarial set, Kinase-Glo luminescence (AID 1159587); settings: recombinant PfPK7, Kinase-Glo ATP depletion luminescence
[8] = molecular target: Calcium-dependent protein kinase 4 (Plasmodium falciparum (isolate 3D7)) (UniProt Q8IBS5); test: PfCDPK4 kinase inhibitors, biochemical, TCAMS library (AID 1159588; cut-off not given, nearly all actives have IC50 up to about 0.91 µM); settings: recombinant PfCDPK4, Kinase-Glo ATP depletion luminescence
Sequence of Calcium-dependent protein kinase 4 (Plasmodium falciparum (isolate 3D7)) (Q8IBS5 whole entry, looked up): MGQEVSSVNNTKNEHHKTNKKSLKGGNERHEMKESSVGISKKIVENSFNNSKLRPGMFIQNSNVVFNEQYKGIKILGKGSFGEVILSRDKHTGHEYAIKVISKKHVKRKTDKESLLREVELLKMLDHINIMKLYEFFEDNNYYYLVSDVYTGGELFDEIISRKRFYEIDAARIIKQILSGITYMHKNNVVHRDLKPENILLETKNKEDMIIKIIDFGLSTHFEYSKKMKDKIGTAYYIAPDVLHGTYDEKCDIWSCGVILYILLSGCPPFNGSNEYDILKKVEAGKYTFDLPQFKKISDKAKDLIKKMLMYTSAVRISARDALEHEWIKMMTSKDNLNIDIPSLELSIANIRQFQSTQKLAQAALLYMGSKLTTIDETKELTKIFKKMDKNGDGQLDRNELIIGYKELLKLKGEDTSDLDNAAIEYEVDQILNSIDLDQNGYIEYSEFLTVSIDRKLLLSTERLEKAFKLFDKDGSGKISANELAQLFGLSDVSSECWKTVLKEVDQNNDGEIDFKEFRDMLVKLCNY

Sequence of Plasmodium falciparum protein kinase 6 (PK6, PF3D7_1337100) (Q8IDW1 1-305): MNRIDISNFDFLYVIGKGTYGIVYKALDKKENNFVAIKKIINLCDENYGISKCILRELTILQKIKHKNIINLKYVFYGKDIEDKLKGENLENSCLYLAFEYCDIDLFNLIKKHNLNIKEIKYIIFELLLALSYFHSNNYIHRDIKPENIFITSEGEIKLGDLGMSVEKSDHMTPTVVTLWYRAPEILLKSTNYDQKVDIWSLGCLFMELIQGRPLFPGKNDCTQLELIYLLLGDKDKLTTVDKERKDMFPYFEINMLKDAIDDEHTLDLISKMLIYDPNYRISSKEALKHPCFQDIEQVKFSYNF
Sequence of L-lactate dehydrogenase (Plasmodium falciparum (isolate CDC / Honduras)) (Q27743 whole entry, looked up): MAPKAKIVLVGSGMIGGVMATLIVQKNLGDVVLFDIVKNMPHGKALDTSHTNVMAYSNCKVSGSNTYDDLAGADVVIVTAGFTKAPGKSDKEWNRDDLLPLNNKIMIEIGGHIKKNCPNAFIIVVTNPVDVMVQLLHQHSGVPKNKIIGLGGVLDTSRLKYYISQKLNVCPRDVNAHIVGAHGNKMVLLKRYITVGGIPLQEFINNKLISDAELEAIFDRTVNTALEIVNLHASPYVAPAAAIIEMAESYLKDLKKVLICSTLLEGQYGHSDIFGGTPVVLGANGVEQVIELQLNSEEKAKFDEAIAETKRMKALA
Sequence of Calcium-dependent protein kinase 1 (Plasmodium falciparum (isolate 3D7)) (P62344 whole entry, looked up): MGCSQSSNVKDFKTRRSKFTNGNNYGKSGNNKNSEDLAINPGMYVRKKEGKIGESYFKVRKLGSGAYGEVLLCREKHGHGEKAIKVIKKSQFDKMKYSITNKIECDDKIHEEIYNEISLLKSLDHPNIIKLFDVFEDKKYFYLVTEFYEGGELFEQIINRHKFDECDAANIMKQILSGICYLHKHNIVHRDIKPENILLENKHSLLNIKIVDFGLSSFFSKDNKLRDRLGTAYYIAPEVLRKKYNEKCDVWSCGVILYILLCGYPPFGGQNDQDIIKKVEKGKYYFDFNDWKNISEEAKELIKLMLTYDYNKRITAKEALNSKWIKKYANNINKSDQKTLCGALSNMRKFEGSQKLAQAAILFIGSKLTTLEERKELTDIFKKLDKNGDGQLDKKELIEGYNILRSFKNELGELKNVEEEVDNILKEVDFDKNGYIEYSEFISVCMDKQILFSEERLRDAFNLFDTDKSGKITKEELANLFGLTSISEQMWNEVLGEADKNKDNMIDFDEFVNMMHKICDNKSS
Sequence of Protein kinase 7 (PK7), Plasmodium falciparum 3D7 (PF3D7_0213400) (Q7YTF7 1-343): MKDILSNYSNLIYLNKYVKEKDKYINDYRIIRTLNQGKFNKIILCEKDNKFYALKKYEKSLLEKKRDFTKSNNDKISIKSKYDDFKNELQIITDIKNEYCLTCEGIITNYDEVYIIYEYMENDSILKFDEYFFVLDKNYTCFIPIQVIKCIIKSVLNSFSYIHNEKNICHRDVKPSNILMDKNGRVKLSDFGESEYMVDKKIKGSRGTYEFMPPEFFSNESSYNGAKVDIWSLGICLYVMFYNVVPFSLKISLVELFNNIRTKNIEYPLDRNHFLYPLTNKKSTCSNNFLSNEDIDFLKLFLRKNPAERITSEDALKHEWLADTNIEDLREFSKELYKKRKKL

OCC1CCN(Cc2cccc(-c3ccc(-c4nc5ccc(C(F)(F)F)cc5[nH]4)cc3)c2)CC1
inactive: inhibition [2] 25% | inhibition [3] -3% | outcome [5] | outcome [6] | outcome [7] | outcome [8]
active: growth inhibition [1] 95% | growth inhibition [4] 101%

NC(=O)c1cccc(C(=O)Nc2ccc(-c3cccc(-c4nc5ccc(C(F)(F)F)cc5[nH]4)c3)cc2)c1
active: growth inhibition [1] 86% | inhibition [2] 74% | growth inhibition [4] 100%
inactive: inhibition [3] -2% | outcome [5] | outcome [6] | outcome [7] | outcome [8]

Cc1cccc2[nH]c(-c3cccc(-c4ccc(CNCc5ccccc5)cc4)c3)nc12
active: growth inhibition [1] 100% | growth inhibition [4] 99%
inactive: inhibition [2] 33% | inhibition [3] -3% | outcome [5] | outcome [6] | outcome [7] | outcome [8]

COc1cc(-c2nc(-c3ccccc3)c(-c3ccc(C(=O)c4ccc(F)cc4)cc3)[nH]2)cc(OC)c1O
active: growth inhibition [1] 100% | growth inhibition [4] 101%
inactive: inhibition [2] 0% | inhibition [3] -3% | outcome [5] | outcome [6] | outcome [7] | outcome [8]

O=C(Nc1ccccc1)N(Cc1cccc(-c2ccc(CNC3CCCC3)cc2)c1)C1CCN(Cc2ccccc2)CC1
inactive: inhibition [3] 8% | outcome [5] | outcome [6] | outcome [7] | outcome [8]
active: growth inhibition [1] 96% | inhibition [2] 100% | growth inhibition [4] 101%

O=C(N[C@@H](Cc1ccccc1)C(=O)NCCN1CCCCC1)c1ccc(O)c(-c2cccc(C(F)(F)F)c2)c1
active: growth inhibition [4] 92%
inactive: growth inhibition [1] 3% | inhibition [2] 0% | inhibition [3] 7% | outcome [5] | outcome [6] | outcome [7] | outcome [8]

CCCCCN1CCC(NS(=O)(=O)c2cccc(C(=O)Nc3ccc(C(F)(F)F)cc3)c2)C1 (stereo not given)
inactive: growth inhibition [1] 5% | inhibition [2] 45% | inhibition [3] -3% | outcome [5] | outcome [6] | outcome [7] | outcome [8]
active: growth inhibition [4] 95%

Fc1ccc(-c2cncc(Nc3ccncc3)n2)cc1
active: growth inhibition [4] 88%
inactive: growth inhibition [1] 11% | inhibition [2] 8% | inhibition [3] -1% | outcome [5] | outcome [6] | outcome [7] | outcome [8]

CON=Cc1ccn(-c2ccc(O)c3c2C[C@H]2C[C@H]4[C@H](N(C)C)C(=O)C(C(N)=O)=C(O)[C@@]4(O)C(=O)C2=C3O)c1
inactive: inhibition [2] 3% | inhibition [3] -1% | outcome [5] | outcome [6] | outcome [7] | outcome [8]
active: growth inhibition [1] 70% | growth inhibition [4] 96%

COc1ccc2nccc([C@@H](O)CN3CCC(NCc4cc5cccc(OC)c5o4)CC3)c2c1
inactive: inhibition [2] 10% | inhibition [3] -8% | outcome [5] | outcome [6] | outcome [7] | outcome [8]
active: growth inhibition [1] 81% | growth inhibition [4] 99%

CCCCn1c(Sc2ccc(C#N)c([N+](=O)[O-])c2)nnc1-c1cccc(Cl)c1
inactive: inhibition [2] 30% | inhibition [3] 2% | outcome [5] | outcome [6] | outcome [7] | outcome [8]
active: growth inhibition [1] 87% | growth inhibition [4] 96%

COc1ccc2nccc([C@@H](O)CN3CCC(NCCOc4cc(C(F)(F)F)ccc4F)CC3)c2c1
inactive: inhibition [2] 13% | inhibition [3] 2% | outcome [5] | outcome [6] | outcome [7] | outcome [8]
active: growth inhibition [1] 83% | growth inhibition [4] 100%

COc1ccc2nccc([C@@H](O)CN3CCC(NC(=O)c4ccc(Cl)c(OC)c4)CC3)c2c1
active: growth inhibition [4] 87%
inactive: growth inhibition [1] 28% | inhibition [2] 26% | inhibition [3] 5% | outcome [5] | outcome [6] | outcome [7] | outcome [8]

Fc1cccc2sc(Nc3nc(-c4ccccn4)cs3)nc12
active: growth inhibition [1] 97% | growth inhibition [4] 95%
inactive: inhibition [2] 30% | inhibition [3] 6% | outcome [5] | outcome [6] | outcome [7] | outcome [8]

CCN(CC)c1ccc(NC(=S)NC2CCN(CCCCCNC(=O)/C=C/c3ccc(Cl)c(Cl)c3)CC2)cc1
inactive: inhibition [2] 16% | inhibition [3] 3% | outcome [5] | outcome [6] | outcome [7] | outcome [8]
active: growth inhibition [1] 58% | growth inhibition [4] 100%

COc1cc(Nc2nccc(N3CCC(NC(=O)c4cccc(NC(C)=O)c4)C3)n2)cc(OC)c1OC (stereo not given)
inactive: inhibition [2] 9% | inhibition [3] -6% | outcome [5] | outcome [6] | outcome [7] | outcome [8]
active: growth inhibition [1] 68% | growth inhibition [4] 98%

CCC(=O)c1ccc(-c2ccc(=O)n(CC(=O)N(CCN(CC)CC)Cc3ccc(-c4ccc(C(F)(F)F)cc4)cc3)n2)cc1
inactive: inhibition [3] -7% | outcome [5] | outcome [6] | outcome [7] | outcome [8]
active: growth inhibition [1] 67% | inhibition [2] 91% | growth inhibition [4] 98%

CC(C)C(=O)NC(Nc1ccc([N+](=O)[O-])cc1)C(Cl)(Cl)Cl (stereo not given)
inactive: inhibition [2] 7% | inhibition [3] -6% | outcome [5] | outcome [6] | outcome [7] | outcome [8]
active: growth inhibition [1] 84% | growth inhibition [4] 97%

COc1cc2c(=O)c(Cc3ccc(Cl)cc3)c(C)[nH]c2cc1F
active: growth inhibition [4] 85%
inactive: growth inhibition [1] 28% | inhibition [2] 13% | inhibition [3] 1% | outcome [5] | outcome [6] | outcome [7] | outcome [8]

O=C(Nc1cccc(Cl)c1)OC1CCCN2CCCCC12 (stereo not given)
active: growth inhibition [4] 85%
inactive: growth inhibition [1] -4% | inhibition [2] 6% | inhibition [3] 1% | outcome [5] | outcome [6] | outcome [7] | outcome [8]

N#Cc1ccc(NC(=NC2Cc3ccccc3C2)Nc2cccc(Cl)c2Cl)c(O)c1
inactive: inhibition [2] 15% | inhibition [3] -10% | outcome [5] | outcome [6] | outcome [7] | outcome [8]
active: growth inhibition [1] 77% | growth inhibition [4] 94%

Cc1cc(-c2cccc(CNC3CCN(C)CC3)c2)ccc1S(=O)(=O)NCc1ccccc1
inactive: inhibition [3] 4% | outcome [5] | outcome [6] | outcome [7] | outcome [8]
active: growth inhibition [1] 90% | inhibition [2] 53% | growth inhibition [4] 99%

CCN(CC)C(=O)c1cccc(/C=C/c2ccc(-c3c(C)[nH]c(C)c(Cl)c3=O)cc2)c1
active: growth inhibition [1] 96% | growth inhibition [4] 96%
inactive: inhibition [2] 9% | inhibition [3] 6% | outcome [5] | outcome [6] | outcome [7] | outcome [8]

COC(=O)c1cc(OC)c(OC)cc1NC(=O)NC12CC3CC(CC(C3)C1)C2
inactive: growth inhibition [1] 3% | inhibition [2] 6% | inhibition [3] 6% | outcome [5] | outcome [6] | outcome [7] | outcome [8]
active: growth inhibition [4] 94%

O=C(NC1CCC1)C1CCN(C(c2ccccc2)c2cc(F)cc(F)c2)CC1 (stereo not given)
inactive: inhibition [2] 0% | inhibition [3] -2% | outcome [5] | outcome [6] | outcome [7] | outcome [8]
active: growth inhibition [1] 72% | growth inhibition [4] 94%

Fc1ccc2nc(-c3cccc(-c4ccc(CN5CCC(CCN6CCCCC6)CC5)cc4)c3)[nH]c2c1
inactive: inhibition [3] -2% | outcome [5] | outcome [6] | outcome [7] | outcome [8]
active: growth inhibition [1] 100% | inhibition [2] 91% | growth inhibition [4] 101%

COC(=O)c1cccc(CNCc2ccc(-c3cccc(-c4nc5ccc(C(F)(F)F)cc5[nH]4)c3)cc2)c1
active: growth inhibition [1] 97% | growth inhibition [4] 102%
inactive: inhibition [2] 5% | inhibition [3] 6% | outcome [5] | outcome [6] | outcome [7] | outcome [8]

O=C(CCc1cnc[nH]1)Nc1cccc(-c2ccc(-c3nc4ccccc4[nH]3)cc2)c1
active: growth inhibition [1] 60% | growth inhibition [4] 100%
inactive: inhibition [2] 24% | inhibition [3] 1% | outcome [5] | outcome [6] | outcome [7] | outcome [8]

CC[C@H](C)[C@@H](C(=O)N1CCOCC1)N1CC[C@H](NS(=O)(=O)CC(C)(C)c2ccc(Cl)cc2)C1=O
active: growth inhibition [1] 95% | growth inhibition [4] 101%
inactive: inhibition [2] -1% | inhibition [3] 1% | outcome [5] | outcome [6] | outcome [7] | outcome [8]

CCN1CCN(c2cc(C)c3cc(NC(=O)c4ccc(Br)o4)ccc3n2)CC1
active: growth inhibition [4] 98%
inactive: growth inhibition [1] 13% | inhibition [2] -8% | inhibition [3] -7% | outcome [5] | outcome [6] | outcome [7] | outcome [8]

COc1ccc2c(c1)nc(CN=C(N)N)n2Cc1ccc(Cl)cc1
inactive: inhibition [2] 12% | inhibition [3] 4% | outcome [5] | outcome [6] | outcome [7] | outcome [8]
active: growth inhibition [1] 99% | growth inhibition [4] 102%

CCc1ccc(NC(=O)N(CCCN2CCN(C)CC2)Cc2csc(-c3ccc(CNCc4ccccc4)cc3)n2)cc1
active: growth inhibition [1] 80% | growth inhibition [4] 99%
inactive: inhibition [2] 17% | inhibition [3] -1% | outcome [5] | outcome [6] | outcome [7] | outcome [8]

O=C(Nc1ccc(F)cc1)NC1CCN(c2ccnc3cc(Cl)ccc23)C1 (stereo not given)
inactive: inhibition [2] 17% | inhibition [3] 2% | outcome [5] | outcome [6] | outcome [7] | outcome [8]
active: growth inhibition [1] 67% | growth inhibition [4] 101%

COc1ccc(CNCc2ccsc2)cc1-c1ccc(S(=O)(=O)NCCN2CCCC2)c(C)c1
active: growth inhibition [4] 85%
inactive: growth inhibition [1] 43% | inhibition [2] 49% | inhibition [3] -1% | outcome [5] | outcome [6] | outcome [7] | outcome [8]

Nc1nccc2ccc(-c3ccncc3)cc12
active: growth inhibition [1] 95% | growth inhibition [4] 96%
inactive: inhibition [2] 19% | inhibition [3] 5% | outcome [5] | outcome [6] | outcome [7] | outcome [8]

Cc1c(CC(=O)NCCC2CCN(CCCCCNC(=O)/C=C/c3ccc(Cl)c(Cl)c3)CC2)sc2ccc(Cl)cc12
active: inhibition [2] 59% | growth inhibition [4] 92%
inactive: growth inhibition [1] 8% | inhibition [3] 0% | outcome [5] | outcome [6] | outcome [7] | outcome [8]

Cc1[nH]nc2ccc(-c3cc(OC[C@@H](N)Cc4ccccc4)cnc3-c3ccc(OCc4cccc(F)c4)cc3)cc12
inactive: inhibition [3] -5% | outcome [5] | outcome [6] | outcome [7] | outcome [8]
active: growth inhibition [1] 59% | inhibition [2] 97% | growth inhibition [4] 98%

COc1ccc2nccc([C@@H](O)CN3[C@@H]4CC[C@H]3CC(NCc3ccc5c(n3)NC(=O)CS5)C4)c2n1 (stereo not given in full)
inactive: growth inhibition [1] 11% | inhibition [2] -1% | inhibition [3] 4% | outcome [5] | outcome [6] | outcome [7] | outcome [8]
active: growth inhibition [4] 99%

Oc1ccccc1CN1CCC2(CCCN(Cc3ccccc3F)C2)C1 (stereo not given)
active: growth inhibition [1] 83% | growth inhibition [4] 98%
inactive: inhibition [2] 13% | inhibition [3] -2% | outcome [5] | outcome [6] | outcome [7] | outcome [8]

COC(=O)c1sc2ccccc2c1NC(=O)c1ccc(C)c(C)c1
active: growth inhibition [4] 88%
inactive: growth inhibition [1] 48% | inhibition [2] 4% | inhibition [3] -7% | outcome [5] | outcome [6] | outcome [7] | outcome [8]
